Screens as filed in PubChem.
In the library only some 3.6% were active in any assay of this set; here they are far more common.
CRFBP-R2 block: antagonists of CRF-BP/CRF-R2 complex, primary screen, cell-based, HEK293, calcium dye fluorescence, uHTS; CRF-induced calcium fluorescence; inhibition, % at 11.8 µM; hit rate 0.59% among 350,000;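 active = inhibition of the ligand-induced calcium signal above about 50% at the single tested concentration, limit read from the data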
CendR NRP1 mod: modulators of CendR peptide binding to NRP-1, primary screen, biochemical, fluorescence polarization, uHTS; AID 602438, 2012; inhibition, % at 25 µM; Neuropilin-1 (Homo sapiens), O14786; FAM-RPARPAR peptide binding to NRP-1; hit rate 0.85% among 360,000;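 active = inhibition or corrected inhibition above about 18%, plus a signal ratio from 0.5 to 1.5, limit read from the data, passing the limit was not always enough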
Myeloid diff 2: induction of myeloid progenitor differentiation, primary screen, cell-based, flow cytometry, MLPCN library. ER-HoxA9 myeloid progenitors, lysozyme-GFP differentiation. hit rate 1% among 360,000. calls only at 10 µM. AID 624256, 2012;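 active = normalized GFP-positive differentiation at or above the plate's own cutoff, the solvent-only control mean plus 3 SD; inconclusive = no clear call, values can overlap the other calls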;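 note: cells exposed to compound for four days before flow analysis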
NadD inh: inhibitors of S. aureus NadD, primary screen, biochemical, colorimetric, uHTS | Nicotinate-nucleotide adenylyltransferase NadD (Staphylococcus aureus N315) | purified NadD enzyme, colorimetric absorbance read-out | inhibition, % at 20 µM | hit rate 0.78% among 360,000 | AID 602399, 2012; in the data active = inhibition above about 26%
FAS TE block: FAS thioesterase domain inhibitors, primary screen, biochemical, fluorescence intensity, uHTS; Fatty acid synthase (Homo sapiens), P49327; recombinant FAS-TE, OMFH fluorogenic substrate, fluorescence endpoint; inhibition, % at 15 µM; hit rate 0.67% among 360,000;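 active = compounds whose normalised, plate-corrected inhibition of enzyme fluorescence in the single-dose primary screen is 50% or more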;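 note: 0% = DMSO with enzyme and 100% = substrate without enzyme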
* marks the source's active call; other numbers are inactive results; i = inactive; ? = inconclusive; nt = no result given; + = active, no number.

SMILES	CRFBP-R2 block	CendR NRP1 mod	Myeloid diff 2	NadD inh	FAS TE block
COc1ccccc1CNc1nc(NC(C)C)nc2cc(-c3ccccc3)sc12	nt	-9	+	18	-17
Clc1ccc2c(NCCNC3CCCCC3)ccnc2c1	10	13	+	-8	-4
Cc1cc(F)ccc1S(=O)(=O)Nc1ccc(O)c(Sc2ncn[nH]2)c1	-4	-1	nt	-8	-18
CCOc1ccc(CCN2C(=S)N([C@@H](Cc3ccc(O)cc3)CN3CCC[C@@H]3CN3C(=S)NC[C@@H]3Cc3ccccc3)C[C@@H]2Cc2ccccc2)cc1	nt	15	i	27	-77
O=C(O)Cc1sc(Nc2ccccc2)nc1-c1cccs1	-13	-166	+	12	2
CCCCn1c(SCC(=O)c2ccc(O)cc2O)nc2cc(S(N)(=O)=O)ccc21	-7	-7	i	-2	6
CCN(CC)CCCNc1nc2cc(OC)c(OC)cc2c2nc(-c3ccccc3)nn12	3	1	i	-10	1
CCOc1cc(/C=C/c2ccc3cccc([N+](=O)[O-])c3n2)ccc1O	-66	-2	i	6	12
COCCN(CC(=O)Nc1cccc(S(=O)(=O)N2CCCC2)c1)Cc1nc2ccccc2c(=O)[nH]1	1	-13	i	-1	-5
COC(=O)C1=C(C)N=c2s/c(=C/c3ccoc3)c(=O)n2C1c1ccccc1 (stereo not drawn)	6	-225	i	24	10
COc1ccc(-n2c(COc3ccc(C)cc3)nnc2SCC(N)=O)cc1	-1	-1	+	-1	-4
COc1ccc(NC(=O)CCCn2nc(C)c3c(C)n(-c4ccccc4)nc3c2=O)cc1OC	-9	0	i	-2	-4
Cc1ccc(OCC(=O)NCc2cccs2)cc1	0	5	i	1	-6
CN(C)c1ccc(C=C2SC(=S)N(Cc3ccco3)C2=O)cc1	-129	128	+	8	-111
COc1ccc(OC)c(Nc2nc3nonc3nc2N2CCCCC2)c1	-11	49*	i	-3	-9
O=[N+]([O-])c1ccc(Cl)c(/C=N/n2c(-c3ccncc3)n[nH]c2=S)c1	-4	-6	+	10	11
CC(NC(=O)C1CCN(S(=O)(=O)c2cccc3cccnc23)CC1)c1ccccc1 (stereo not drawn)	-6	-3	+	2	-5
COc1ccc(/C=N/NC(=O)c2ccc(CSc3nc(C)cc(C)n3)cc2)c(OC)c1OC	30	-2	+	0	13
COc1ccc(/C=N/NC(=O)c2nc(-c3ccccc3)n(-c3ccccc3)n2)c(O)c1	-24	-7	nt	41*	31
O=C(CCl)Nc1ccccc1Sc1ccc(Cl)cc1	67*	-2	i	1	18
O=C(Nc1cccc(S(=O)(=O)NC2=NCCCCC2)c1)c1cc(-c2ccncc2)nc2ccccc12	-11	3	i	20	-2
CC1(c2nnc(Cc3ccccc3)o2)CC(c2cccc(Cl)c2)=NO1 (stereo not drawn)	6	28*	i	-8	18
c1ccc(C2CN3CCSC3=N2)cc1 (stereo not drawn)	89*	5	i	2	-6
C=CCN1C(=O)[C@@H]2Cc3c([nH]c4ccccc34)C(c3cc(OC)c(OC)c(OC)c3)N2C1=S (stereo partly drawn)	19	-60	+	3	2
O=C(Cc1ccc(S(=O)(=O)N2CCOCC2)s1)NCCc1ccc(F)cc1	-14	-32	i	3	-2
Cc1ccc2c(CC(=O)NCc3ccco3)coc2c1C	8	-9	+	-2	3
O=C(N[C@@H](Cc1ccccc1)C(=O)Nc1ccc(F)cc1)C1CCNCC1	-2	3	i	1	-3
O=C1[C@@H]2Cc3c([nH]c4ccccc34)C(c3ccccc3)N2C(=O)CN1CCO (stereo partly drawn)	-25	-4	i	-1	-6
O=C(/C=C/c1ccccc1[N+](=O)[O-])N1CCOCC1	63*	5	i	-4	-4
CC(=O)Nc1cccc(-c2ccnc3c2CC(C(=O)NCc2cccc(Cl)c2)O3)c1 (stereo not drawn)	nt	-3	+	1	-1
